# Measurements published in PubChem BioAssay (NCI).
# The panel holds about 79,000 compounds, 15% with a hit somewhere; the sample as a whole holds those more often. Calls of active or inactive are those of the source. Cut-off read from the data, not from the text of the source: active = growth inhibition above about 70%; inactive = the rest.
# Tests used:
# [1] = NCI Yeast Anticancer Drug Screen. Data for the rad52 strain (AID 147);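 note: 0% = growth of vehicle-treated control cultures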; conditions: S. cerevisiae rad52 mutant growth inhibition, hits give high values
# Procedure, shortened: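 Screen used a yeast mutant impaired in DNA repair. After compound exposure, growth was measured. Values reflect inhibition compared with vehicle-treated cells.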
# [2] = NCI Yeast Anticancer Drug Screen. Data for the wt1 strain (AID 149);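 note: 0% = growth of vehicle-treated wt1 cultures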; conditions: S. cerevisiae wt1 strain (SPY 50644) growth inhibition, hits give high values
# Procedure, shortened: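 Compounds are added to wt1 yeast cultures. Growth is then measured. Inhibition is expressed relative to vehicle-treated controls.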
# [3] = NCI Yeast Anticancer Drug Screen. Data for the rad50EPP+ strain (AID 151);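 note: 0% = growth of vehicle-treated control cultures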; conditions: S. cerevisiae rad50 mutant strain, hits give high values
# Procedure, shortened: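 Exposing the rad50EPP+ strain to each compound, growth was compared with vehicle-only cultures to give inhibition.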
# [4] = NCI Yeast Anticancer Drug Screen. Data for the mgt1 strain (AID 153); conditions: S. cerevisiae mgt1 mutant growth inhibition, hits give high values
# Procedure, shortened: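 Genetically defined yeast (mgt1) treated with compound; inhibition of growth expressed against vehicle-treated controls.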
# [5] = NCI Yeast Anticancer Drug Screen. Data for the rad50 strain (AID 155);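 note: 0% = growth of vehicle-only cultures of the same strain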; conditions: S. cerevisiae rad50 strain growth inhibition, hits give high values
# Procedure, shortened: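 Inhibition values express reduced yeast growth in compound-treated cultures relative to vehicle-treated controls.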
# [6] = NCI Yeast Anticancer Drug Screen. Data for the mec2-1 strain (AID 157); conditions: S. cerevisiae mec2-1 strain, hits give high values
# Procedure, shortened: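 Readout is yeast growth inhibition, normalised to vehicle-treated controls, in the mec2-1 strain exposed to compound.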
# [7] = NCI Yeast Anticancer Drug Screen. Data for the rad14 strain (AID 159);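 note: 0% = growth of vehicle-treated control cultures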; conditions: S. cerevisiae rad14 strain growth inhibition, hits give high values
# Procedure, shortened: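 A mutant yeast strain defective in DNA damage repair is treated with compound; inhibition of its growth is scored against untreated, vehicle-exposed cultures.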
# [8] = NCI Yeast Anticancer Drug Screen. Data for the sgs1 mgt1 strain (AID 161);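 note: 0% = growth of cultures given vehicle only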; conditions: S. cerevisiae sgs1 mgt1 strain, hits give high values
# Procedure, shortened: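 Yeast cells carrying a defined DNA-repair defect were exposed to test compounds. Growth inhibition was measured relative to vehicle-treated controls.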
# [9] = NCI Yeast Anticancer Drug Screen. Data for the CLN2oe strain (AID 163);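 note: 0% = growth of vehicle-only control cultures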; conditions: S. cerevisiae CLN2oe strain, hits give high values
# Procedure, shortened: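 Values reflect how much compound exposure reduced yeast growth, referenced to vehicle-exposed cells. Assay organism is a strain with a defined genetic change affecting cell-cycle control.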
# [10] = NCI Yeast Anticancer Drug Screen. Data for the cln2 rad14 strain (AID 165);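 note: 0% = growth equal to vehicle treated cultures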; conditions: S. cerevisiae cln2 rad14 strain, hits give high values
# Procedure, shortened: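 Relative to vehicle controls, growth inhibition of compound-treated cln2 rad14 yeast was recorded.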
# [11] = NCI Yeast Anticancer Drug Screen. Data for the bub3 strain (AID 167); conditions: S. cerevisiae bub3 mutant strain, hits give high values
# Procedure, shortened: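 Steps: expose the mutant yeast strain to compound; grow alongside vehicle-treated cultures; measure growth; express inhibition against the vehicle cultures.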
# [12] = NCI Yeast Anticancer Drug Screen. Data for the wt2 strain (AID 169);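 note: 0% = growth of vehicle-treated yeast cultures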; conditions: S. cerevisiae wt2 strain growth inhibition, hits give high values
# Procedure, shortened: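 Values express reduction in yeast growth under compound treatment, referenced to vehicle-treated cells.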
# [13] = NCI Yeast Anticancer Drug Screen. Data for the mlh1 strain (AID 171);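 note: 0% = growth of vehicle-treated control cultures of the same strain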; conditions: S. cerevisiae mlh1 strain growth inhibition, hits give high values
# Procedure, shortened: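 Steps: expose the defined-mutant yeast strain to compound; expose a parallel culture to vehicle; measure growth; express compound effect as inhibition relative to the vehicle culture.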
# [14] = NCI Yeast Anticancer Drug Screen. Data for the sgs1 strain (AID 173);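 note: 0% = growth of vehicle-only control cultures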; conditions: S. cerevisiae sgs1 mutant, hits give high values
# Procedure, shortened: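 Treat defined-mutant yeast with compound; measure growth; calculate inhibition relative to vehicle-treated cells.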
# [15] = NCI Yeast Anticancer Drug Screen. Data for the mlh1 rad18 strain (AID 175); conditions: S. cerevisiae mlh1 rad18 strain growth inhibition, hits give high values
# Procedure, shortened: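 Test agents were incubated with a yeast strain of defined genotype (DNA damage repair defect). Inhibition of growth was derived by comparison with vehicle-exposed cultures.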
# [16] = NCI Yeast Anticancer Drug Screen. Data for the rad18 strain (AID 177); conditions: S. cerevisiae rad18 mutant growth inhibition, hits give high values
# Procedure, shortened: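 A genetically defined yeast mutant impaired in DNA damage repair was treated with test compounds, then its growth was measured against cultures receiving vehicle alone.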
# [17] = at 5.0 µM (retest, dose inferred, filed as 0.5)
# [18] = at 50.0 µM (retest, dose inferred, filed as 5.0)
smiles,measurement,setting,value
CCC1(OC(=O)CN2CCN(CCO)CC2)C(=O)OCc2c1cc1n(c2=O)Cc2cc3ccccc3nc2-1 (stereo not drawn),growth inhibition,[1]; at 1.2 µM,35% (inactive)
same,growth inhibition,[1]; at 3.7 µM,49% (inactive)
same,growth inhibition,[1]; at 11.0 µM,70% (active)
same,growth inhibition,[1]; at 33.0 µM,89% (active)
same,growth inhibition,[1]; at 100.0 µM,93% (active)
same,growth inhibition,[2]; at 1.2 µM,9% (inactive)
same,growth inhibition,[2]; at 3.7 µM,15% (inactive)
same,growth inhibition,[2]; at 11.0 µM,24% (inactive)
same,growth inhibition,[2]; at 33.0 µM,13% (inactive)
same,growth inhibition,[2]; at 100.0 µM,7% (inactive)
same,growth inhibition,[3]; at 1.2 µM,16% (inactive)
same,growth inhibition,[3]; at 3.7 µM,17% (inactive)
same,growth inhibition,[3]; at 11.0 µM,42% (inactive)
same,growth inhibition,[3]; at 33.0 µM,60% (inactive)
same,growth inhibition,[3]; at 100.0 µM,82% (active)
same,growth inhibition,[4]; at 1.2 µM,-18% (inactive)
same,growth inhibition,[4]; at 3.7 µM,-20% (inactive)
same,growth inhibition,[4]; at 11.0 µM,-19% (inactive)
same,growth inhibition,[4]; at 33.0 µM,-23% (inactive)
same,growth inhibition,[4]; at 100.0 µM,-45% (inactive)
same,growth inhibition,[5]; at 1.2 µM,18% (inactive)
same,growth inhibition,[5]; at 3.7 µM,57% (inactive)
same,growth inhibition,[5]; [17],4% (inactive)
same,growth inhibition,[5]; at 11.0 µM,74% (active)
same,growth inhibition,[5]; at 33.0 µM,88% (active)
same,growth inhibition,[5]; [18],83% (active)
same,growth inhibition,[5]; at 50.0 µM,17.9% (inactive)
same,growth inhibition,[5]; at 100.0 µM,92% (active)
same,growth inhibition,[6]; at 1.2 µM,-23% (inactive)
same,growth inhibition,[6]; at 3.7 µM,-19% (inactive)
same,growth inhibition,[6]; [17],4% (inactive)
same,growth inhibition,[6]; at 11.0 µM,-12% (inactive)
same,growth inhibition,[6]; at 33.0 µM,-21% (inactive)
same,growth inhibition,[6]; [18],-2% (inactive)
same,growth inhibition,[6]; at 50.0 µM,20.1% (inactive)
same,growth inhibition,[6]; at 100.0 µM,29% (inactive)
same,growth inhibition,[7]; at 1.2 µM,-13% (inactive)
same,growth inhibition,[7]; at 3.7 µM,-4% (inactive)
same,growth inhibition,[7]; at 11.0 µM,-25% (inactive)
same,growth inhibition,[7]; at 33.0 µM,-14% (inactive)
same,growth inhibition,[7]; at 100.0 µM,-20% (inactive)
same,growth inhibition,[8]; [17],-8% (inactive)
same,growth inhibition,[8]; [18],-10% (inactive)
same,growth inhibition,[8]; at 50.0 µM,3.05% (inactive)
same,growth inhibition,[9]; at 1.2 µM,3% (inactive)
same,growth inhibition,[9]; at 3.7 µM,5% (inactive)
same,growth inhibition,[9]; at 11.0 µM,2% (inactive)
same,growth inhibition,[9]; at 33.0 µM,-23% (inactive)
same,growth inhibition,[9]; at 100.0 µM,-3% (inactive)
same,growth inhibition,[10]; [17],20% (inactive)
same,growth inhibition,[10]; [18],17% (inactive)
same,growth inhibition,[10]; at 50.0 µM,8.9% (inactive)
same,growth inhibition,[11]; at 1.2 µM,-4% (inactive)
same,growth inhibition,[11]; at 3.7 µM,1% (inactive)
same,growth inhibition,[11]; [17],0% (inactive)
same,growth inhibition,[11]; at 11.0 µM,-10% (inactive)
same,growth inhibition,[11]; at 33.0 µM,-14% (inactive)
same,growth inhibition,[11]; [18],3% (inactive)
same,growth inhibition,[11]; at 50.0 µM,-21.4% (inactive)
same,growth inhibition,[11]; at 100.0 µM,-30% (inactive)
same,growth inhibition,[12]; at 1.2 µM,11% (inactive)
same,growth inhibition,[12]; at 3.7 µM,9% (inactive)
same,growth inhibition,[12]; at 11.0 µM,14% (inactive)
same,growth inhibition,[12]; at 33.0 µM,5% (inactive)
same,growth inhibition,[12]; at 100.0 µM,-4% (inactive)
same,growth inhibition,[13]; at 1.2 µM,1% (inactive)
same,growth inhibition,[13]; at 3.7 µM,-5% (inactive)
same,growth inhibition,[13]; at 11.0 µM,-12% (inactive)
same,growth inhibition,[13]; at 33.0 µM,-20% (inactive)
same,growth inhibition,[13]; at 100.0 µM,-13% (inactive)
same,growth inhibition,[14]; at 1.2 µM,30% (inactive)
same,growth inhibition,[14]; at 3.7 µM,21% (inactive)
same,growth inhibition,[14]; at 11.0 µM,26% (inactive)
same,growth inhibition,[14]; at 33.0 µM,21% (inactive)
same,growth inhibition,[14]; at 100.0 µM,24% (inactive)
same,growth inhibition,[15]; [17],-8% (inactive)
same,growth inhibition,[15]; [18],-1% (inactive)
same,growth inhibition,[15]; at 50.0 µM,78.3% (active)
same,growth inhibition,[16]; at 1.2 µM,9% (inactive)
same,growth inhibition,[16]; at 3.7 µM,19% (inactive)
same,growth inhibition,[16]; at 11.0 µM,6% (inactive)
same,growth inhibition,[16]; at 33.0 µM,6% (inactive)
same,growth inhibition,[16]; at 100.0 µM,1% (inactive)
